Reference: the supplement of paper PMC3334620
Over roughly 33,000 sequences, “E-score (-0.5 to 0.5)” has its median near -0.012; the highest 2% begin near 0.29. Shown is part of a subset that was picked to be rich in the highest values.

molecular target: T1, Ybr033w (UniProt P38073); test: PBM E-score (8-mer binding enrichment) (E-score (-0.5 to 0.5)); higher = stronger / more preferred TF binding; conditions: protein concentration: 200 nM; construct: GST-full length
T1 sequence: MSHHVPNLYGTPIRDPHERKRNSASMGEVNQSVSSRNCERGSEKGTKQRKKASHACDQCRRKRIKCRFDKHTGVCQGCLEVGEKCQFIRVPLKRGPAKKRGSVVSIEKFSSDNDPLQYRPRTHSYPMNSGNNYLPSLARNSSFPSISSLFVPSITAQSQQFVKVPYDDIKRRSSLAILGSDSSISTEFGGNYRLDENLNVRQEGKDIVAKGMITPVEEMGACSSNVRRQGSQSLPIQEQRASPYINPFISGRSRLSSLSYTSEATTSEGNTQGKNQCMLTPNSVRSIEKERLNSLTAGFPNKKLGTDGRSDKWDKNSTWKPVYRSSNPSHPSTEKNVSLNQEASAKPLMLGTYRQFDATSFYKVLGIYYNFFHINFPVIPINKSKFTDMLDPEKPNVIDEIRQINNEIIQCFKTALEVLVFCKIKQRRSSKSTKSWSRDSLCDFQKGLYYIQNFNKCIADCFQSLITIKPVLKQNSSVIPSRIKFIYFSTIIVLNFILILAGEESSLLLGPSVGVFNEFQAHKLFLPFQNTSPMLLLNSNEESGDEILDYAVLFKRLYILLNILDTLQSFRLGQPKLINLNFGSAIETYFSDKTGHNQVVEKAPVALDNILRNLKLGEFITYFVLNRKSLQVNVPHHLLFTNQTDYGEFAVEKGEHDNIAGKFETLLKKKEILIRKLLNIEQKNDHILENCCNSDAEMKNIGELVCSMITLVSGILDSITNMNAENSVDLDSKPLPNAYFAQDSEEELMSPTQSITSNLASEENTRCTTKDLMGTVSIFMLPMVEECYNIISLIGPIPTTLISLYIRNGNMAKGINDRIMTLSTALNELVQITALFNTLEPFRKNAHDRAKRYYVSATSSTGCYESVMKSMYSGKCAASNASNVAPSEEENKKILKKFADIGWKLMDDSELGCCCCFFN
Protocol: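 Universal 'all 10-mer' protein binding microarrays (Agilent AMADID 015681) probed with GST-tagged S. cerevisiae TFs (full-length or DBD) made by in vitro transcription/translation (PURExpress), about 100-200 nM. Bound TF was detected with fluorescent anti-GST. Each ungapped 8-mer (which stands for itself and its reverse complement) is scored by the PBM enrichment score (E-score), a modified Wilcoxon-Mann-Whitney statistic from -0.5 to +0.5, computed with the Universal PBM Analysis Suite. Scale: above 0.35 generally sequence-specific binding.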

First: GTTATATA
Second: GCATTCAC
The “PBM E-score” value of the first is lower: 0.154 for the first, 0.216 for the second.

Compared with GTGGTCGA, TAGACAAA is higher in “PBM E-score” value: -0.198 for the first, 0.0827 for the second.

Going from ACGTACGA to ACATAGCG, the “PBM E-score” value rises from -0.182 to 0.0674.

Going from AACTACCC to GAGCCAAA, the “PBM E-score” value falls from 0.0868 to -0.113.

Compared with ATTCCCCA, GGTGGTAC is lower in “PBM E-score” value: -0.0626 for the first, -0.231 for the second.

Going from GACGGTCC to GTTATTAA, the “PBM E-score” value rises from -0.273 to 0.229.

Compared with ACTATTAC, CTTATTAA is higher in “PBM E-score” value: 0.134 for the first, 0.17 for the second.

Going from ATTATTAC to CTTATTAC, the “PBM E-score” value falls from 0.343 to 0.115.

Compared with ATTATTAA, ATCTAAGC is lower in “PBM E-score” value: 0.316 for the first, 0.0351 for the second.

First: AGCGTTGC
Second: CGCTTATC
The “PBM E-score” value of the first is lower: -0.0711 for the first, -0.00322 for the second.

First: CGGCTATA
Second: GTCCGGAA
The “PBM E-score” value of the first is lower: -0.0713 for the first, 0.19 for the second.

First: ATCCGGAC
Second: ATCCGGAA
The “PBM E-score” value of the first is lower: -0.0654 for the first, 0.403 for the second.

First: TTCCGGAA
Second: ATCCGGAG
The “PBM E-score” value of the first is higher: 0.316 for the first, 0.143 for the second.

First: CTCCGGAA
Second: CTCATCCC
The “PBM E-score” value of the first is higher: 0.22 for the first, -0.189 for the second.

First: CGTACTGC
Second: CTCGTCTA
The “PBM E-score” value of the first is lower: -0.151 for the first, -0.0771 for the second.

Going from GATAATCA to GATAATCC, the “PBM E-score” value rises from 0.236 to 0.375.

Going from AATAATCC to AACAATCG, the “PBM E-score” value falls from 0.439 to 0.0843.

Compared with GATAATGC, CATAATCC is lower in “PBM E-score” value: 0.115 for the first, 0.0679 for the second.

First: AATAATCA
Second: AACAATCC
The “PBM E-score” value of the first is lower: 0.234 for the first, 0.338 for the second.

Going from AACAATCT to ACCCGAAG, the “PBM E-score” value falls from 0.168 to -0.0833.

Compared with ACCTACTC, AACAAATC is higher in “PBM E-score” value: -0.0816 for the first, 0.315 for the second.

Going from AACAAAAA to ACAAAAAA, the “PBM E-score” value falls from 0.212 to 0.18.

First: AACAAGTT
Second: AACAAATA
The “PBM E-score” value of the first is lower: 0.188 for the first, 0.285 for the second.

Going from ACAAAAAT to AACAAAAT, the “PBM E-score” value falls from 0.308 to 0.291.

Going from GACAAATC to AACAAATT, the “PBM E-score” value rises from 0.24 to 0.374.

Compared with AACAAGTC, ACAAAAAC is higher in “PBM E-score” value: 0.0761 for the first, 0.243 for the second.

Going from AACAAGAT to AGGCAGTG, the “PBM E-score” value falls from 0.221 to -0.0313.

Going from GCCGTTTA to CAAAAGTA, the “PBM E-score” value rises from 0.0411 to 0.16.

Compared with AAGCCATA, ATGCACGA is lower in “PBM E-score” value: 0.0179 for the first, -0.021 for the second.

Compared with GGTGAGAC, ACCAATCC is lower in “PBM E-score” value: 0.0001 for the first, -0.0137 for the second.

Compared with AACCTTTC, ACCAGCAC is higher in “PBM E-score” value: -0.0863 for the first, -0.0392 for the second.

First: CTCTGCGA
Second: ATTCATCC
The “PBM E-score” value of the first is lower: -0.0389 for the first, 0.349 for the second.

Going from ATTCATCA to CTTCATCC, the “PBM E-score” value falls from 0.171 to -0.0751.

Going from ACATAAAT to AGGGTGGG, the “PBM E-score” value falls from 0.149 to -0.0779.

First: ACCAAGCG
Second: AGCACACA
The “PBM E-score” value of the first is lower: -0.0846 for the first, -0.0313 for the second.

First: AAAATGAA
Second: AAAATGGG
The “PBM E-score” value of the first is higher: 0.081 for the first, -0.032 for the second.

First: AAAATGGT
Second: AAAATGAC
The “PBM E-score” value of the first is higher: 0.319 for the first, 0.15 for the second.

Compared with AAAATGAT, AAAATGGA is lower in “PBM E-score” value: 0.369 for the first, 0.197 for the second.

Compared with GATATGGC, TCACCTAA is higher in “PBM E-score” value: -0.161 for the first, 0.0978 for the second.

First: GCGATACC
Second: CTGACTCA
The “PBM E-score” value of the first is lower: -0.236 for the first, -0.0835 for the second.

Compared with TATACAAA, GATACAAA is lower in “PBM E-score” value: 0.356 for the first, 0.277 for the second.

Compared with CATACAAA, ATTACAAT is lower in “PBM E-score” value: 0.246 for the first, 0.0893 for the second.

Going from ATTACAGC to AATACAAC, the “PBM E-score” value rises from -0.21 to 0.271.

Compared with ATTACAAG, AATACAAG is higher in “PBM E-score” value: 0.18 for the first, 0.252 for the second.

Compared with AATACAAA, ATTACAAA is higher in “PBM E-score” value: 0.302 for the first, 0.318 for the second.

First: ATTACAGA
Second: ATTACAGG
The “PBM E-score” value of the first is lower: 0.141 for the first, 0.326 for the second.

First: ACGGCTTG
Second: GGCGTGAC
The “PBM E-score” value of the first is higher: -0.0473 for the first, -0.141 for the second.

Going from ATACTGAG to CTCCAGTA, the “PBM E-score” value falls from 0.267 to 0.109.

Compared with AATCCATC, CAGCATAG is lower in “PBM E-score” value: 0.14 for the first, -0.0334 for the second.

First: CACTTGCA
Second: CGCTACAA
The “PBM E-score” value of the first is lower: -0.0412 for the first, 0.111 for the second.

Going from GGCAGCCA to AATACATG, the “PBM E-score” value rises from -0.0547 to 0.222.

First: AATACATC
Second: GATACATC
The “PBM E-score” value of the first is higher: 0.297 for the first, -0.0274 for the second.

Going from GTTCGAAC to GGCTGTCA, the “PBM E-score” value falls from 0.209 to -0.0424.

First: CAGCGAAC
Second: TCATAAGA
The “PBM E-score” value of the first is lower: 0.0498 for the first, 0.114 for the second.

Compared with ACATAAGC, ACATAAGA is higher in “PBM E-score” value: 0.0339 for the first, 0.293 for the second.

Compared with CCCAGTTA, GTGTTTGA is higher in “PBM E-score” value: -0.0098 for the first, 0.191 for the second.

First: CAAGTGGC
Second: GATATTCC
The “PBM E-score” value of the first is lower: 0.0512 for the first, 0.417 for the second.

Compared with CATATTAC, AATATTCT is higher in “PBM E-score” value: 0.17 for the first, 0.248 for the second.

Compared with GATATTCA, CATATTCC is lower in “PBM E-score” value: 0.12 for the first, 0.0424 for the second.

Going from GATATTAC to AATATTCG, the “PBM E-score” value falls from 0.31 to 0.161.

Going from GCTATTAC to AATATTCC, the “PBM E-score” value rises from -0.0504 to 0.45.

Going from CCTGCACG to AGCAGTCC, the “PBM E-score” value falls from -0.159 to -0.182.

Compared with GCGTGAAA, AACTGCTT is lower in “PBM E-score” value: 0.0243 for the first, 0.0101 for the second.

Compared with GCCGGTTA, CTACAGCA is higher in “PBM E-score” value: -0.0903 for the first, 0.0371 for the second.

Compared with TAAGGTCA, ACGGGAGT is higher in “PBM E-score” value: 0.028 for the first, 0.0679 for the second.

Compared with CCGCTCAG, AGAACAGG is lower in “PBM E-score” value: -0.111 for the first, -0.125 for the second.

First: AGGTTACC
Second: AATGATTA
The “PBM E-score” value of the first is lower: 0.0897 for the first, 0.251 for the second.

Going from AATGATCA to CATGATTC, the “PBM E-score” value falls from 0.0742 to -0.131.

Going from AATGATCC to AATGATCT, the “PBM E-score” value falls from 0.421 to 0.157.

Compared with GATGATCA, AATGATAT is higher in “PBM E-score” value: 0.0749 for the first, 0.298 for the second.

Compared with AATGATAG, GATGATCC is higher in “PBM E-score” value: 0.215 for the first, 0.4 for the second.

First: AATGATTC
Second: CATGATCC
The “PBM E-score” value of the first is higher: 0.306 for the first, 0.0454 for the second.

Compared with AATGATAA, TCCCACGA is lower in “PBM E-score” value: 0.192 for the first, 0.0793 for the second.

Compared with ACTAGCCA, AGAGTCTA is lower in “PBM E-score” value: 0.0538 for the first, -0.16 for the second.

Going from CGCTGCAG to GCGTTCAC, the “PBM E-score” value rises from -0.12 to -0.0913.

Going from GTACCGAC to CATGAGGA, the “PBM E-score” value rises from -0.275 to 0.0386.

Going from CGCTCTGC to CTGCGTGA, the “PBM E-score” value rises from -0.0367 to 0.0319.

First: ATTGATCC
Second: ATTGATCA
The “PBM E-score” value of the first is higher: 0.466 for the first, 0.051 for the second.

Compared with CTTGATCC, ATGCTTCA is higher in “PBM E-score” value: 0.0221 for the first, 0.0658 for the second.

First: CACTACTA
Second: ATCTACTA
The “PBM E-score” value of the first is lower: 0.094 for the first, 0.324 for the second.

First: ATCTACTG
Second: AACTACTG
The “PBM E-score” value of the first is higher: 0.143 for the first, 0.126 for the second.

Going from TAATACTA to TACTACTA, the “PBM E-score” value falls from 0.362 to 0.335.

Going from GACTACTA to ATCTACTC, the “PBM E-score” value rises from 0.122 to 0.127.

Going from AACTACTC to CAATACTA, the “PBM E-score” value rises from 0.119 to 0.143.

Going from AACTACTA to GAATACTA, the “PBM E-score” value falls from 0.298 to 0.204.

First: TAACTATA
Second: ATGCTGCG
The “PBM E-score” value of the first is higher: 0.242 for the first, -0.15 for the second.
